Laboratory results: PubChem BioAssay (NCI)
About 83,000 compounds went through this panel and 20% of them were active in at least one assay; those are over-represented in the sample as a whole.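 Activity criterion: percent growth below 10, measured after cells in 96-well plates were exposed to a single compound concentration for 48 hours.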 Calls of active or inactive are those of the source.

Experiments:
Test in all cases: NCI-60 one-dose screen, 48 h (100 = growth as untreated, 0 = no growth, -100 = all killed)
Conditions in all cases: 10 µM unless noted
HCT-15 colon = test system: HCT-15 colon
HT29 colon = test system: HT29 colon
SNB-75 CNS = test system: SNB-75 CNS
SNB-19 CNS = test system: SNB-19 CNS
U251 CNS = test system: U251 CNS
PC-3 prostate = test system: PC-3 prostate
SK-MEL-5 melanoma = test system: SK-MEL-5 melanoma
UACC-62 melanoma = test system: UACC-62 melanoma
LOX IMVI melanoma = test system: LOX IMVI melanoma
SK-MEL-28 melanoma = test system: SK-MEL-28 melanoma

Measured: growth

O=C(NC1CCOCC1)c1ccc2c(c1)CN(c1ncc(Cc3cccc(-n4cccn4)c3)s1)CC2
inactive: HCT-15 colon 79.3% | HT29 colon 72.8% | SNB-75 CNS 91.5% | SNB-19 CNS 95.7% | U251 CNS 72.6% | PC-3 prostate 58.7% | SK-MEL-5 melanoma 31.5% | UACC-62 melanoma 64.5% | LOX IMVI melanoma 63.8% | SK-MEL-28 melanoma 88.3%

CCCCNC(=O)c1cc(NCc2cc(O)ccc2O)ccc1O
inactive: HCT-15 colon 84.6% | HT29 colon 80.8% | SNB-75 CNS 66.6% | SNB-19 CNS 106% | U251 CNS 98.6% | PC-3 prostate 74.4% | SK-MEL-5 melanoma 98.4% | UACC-62 melanoma 93.8% | LOX IMVI melanoma 91.3% | SK-MEL-28 melanoma 105%

COc1ccc(/C(C)=C(\c2ccc(Cl)cc2)c2ccc(OCCN(C)C)cc2)cc1F
active: HT29 colon 8.32% | LOX IMVI melanoma -44.6%
inactive: HCT-15 colon 16.4% | SNB-75 CNS 75.4% | SNB-19 CNS 80% | U251 CNS 46% | PC-3 prostate 51.2% | SK-MEL-5 melanoma 55% | UACC-62 melanoma 42.3% | SK-MEL-28 melanoma 30.9%

CCC(=O)OC1=C(C)SC2=NC(c3ccc(Cl)c(Cl)c3)=CC(c3cc(OC)c(OC)c(OC)c3)N21 (stereo not given)
inactive: HCT-15 colon 89.8% | HT29 colon 103% | SNB-75 CNS 76.9% | SNB-19 CNS 94.5% | U251 CNS 95.9% | PC-3 prostate 91.8% | SK-MEL-5 melanoma 98.7% | UACC-62 melanoma 87.8% | LOX IMVI melanoma 99.6% | SK-MEL-28 melanoma 104%

Cc1ccc(/C(=N\N=C(N)N)c2ccccc2)cc1
active: HCT-15 colon -4.22% | HT29 colon 3.12% | SNB-19 CNS 9.71% | SK-MEL-5 melanoma -13.4%
inactive: SNB-75 CNS 28.5% | U251 CNS 12.7% | PC-3 prostate 14.1% | UACC-62 melanoma 20.7% | LOX IMVI melanoma 28.3% | SK-MEL-28 melanoma 64.4%

C/C(=N\NC(=O)Cn1c(-c2ccc(S(C)(=O)=O)cc2)nc2cc(Cl)ccc21)c1ccc(Cl)cc1
inactive: HCT-15 colon 77% | HT29 colon 79.7% | SNB-75 CNS 69.7% | SNB-19 CNS 84.3% | U251 CNS 79.7% | PC-3 prostate 49.2% | SK-MEL-5 melanoma 84.2% | UACC-62 melanoma 76.2% | LOX IMVI melanoma 89.4% | SK-MEL-28 melanoma 90%

CCCCCOC(=O)c1ccc(NC(=O)CNCC(C)C)cc1
inactive: HCT-15 colon 86.8% | HT29 colon 80.6% | SNB-75 CNS 86.3% | SNB-19 CNS 90.6% | U251 CNS 93.1% | PC-3 prostate 65.8% | SK-MEL-5 melanoma 95.7% | UACC-62 melanoma 91.6% | LOX IMVI melanoma 94.4% | SK-MEL-28 melanoma 105%

COC(=O)/C(=C\c1ccc(OC)cc1)C(=O)N1c2ccccc2Sc2ccccc21
active: SNB-75 CNS 2.37%
inactive: HCT-15 colon 24% | HT29 colon 15.3% | SNB-19 CNS 66.9% | U251 CNS 50.3% | PC-3 prostate 53% | SK-MEL-5 melanoma 41.5% | UACC-62 melanoma 19.5% | LOX IMVI melanoma 50.6% | SK-MEL-28 melanoma 50.9%

c1ccc2[nH]c(SSc3nc4ncncc4[nH]3)nc2c1
inactive: HCT-15 colon 26.9% | HT29 colon 29.5% | SNB-75 CNS 45.5% | SNB-19 CNS 84.4% | U251 CNS 54% | PC-3 prostate 42.9% | SK-MEL-5 melanoma 28.1% | UACC-62 melanoma 12.7% | SK-MEL-28 melanoma 86%
active: LOX IMVI melanoma 4.64%

CC(=O)NCC(=O)Nc1ccc(-c2nnc3ccccn23)nc1.CC(=O)NCC(=O)Nc1ccc(-c2nnc3ccccn23)nc1.[Pt+2]
inactive: HCT-15 colon 109% | HT29 colon 98.3% | SNB-75 CNS 132% | SNB-19 CNS 107% | U251 CNS 99.4% | PC-3 prostate 101% | SK-MEL-5 melanoma 108% | UACC-62 melanoma 110% | LOX IMVI melanoma 106% | SK-MEL-28 melanoma 118%

N#Cc1cnn2c(-c3ccc(Cl)cc3)nc(NCCc3ccccc3)nc12
inactive: HCT-15 colon 103% | HT29 colon 80.7% | SNB-75 CNS 78.8% | SNB-19 CNS 100% | U251 CNS 97% | PC-3 prostate 73.7% | SK-MEL-5 melanoma 99.8% | UACC-62 melanoma 65.7% | LOX IMVI melanoma 84.9% | SK-MEL-28 melanoma 101%

CN1CCC(=C2c3ccccc3C=Cc3ccccc32)CC1
inactive: HCT-15 colon 73.7% | HT29 colon 61.9% | SNB-75 CNS 47.8% | SNB-19 CNS 91.7% | U251 CNS 59.8% | PC-3 prostate 64.9% | SK-MEL-5 melanoma 68.6% | UACC-62 melanoma 82.5% | LOX IMVI melanoma 72.1% | SK-MEL-28 melanoma 85.9%

Cl.Fc1c[c-]c(-c2ccccn2)c(F)c1.[Pt].c1ccc([PH+](c2ccccc2)c2ccccc2[PH+](c2ccccc2)c2ccccc2)cc1
active: HCT-15 colon -83.8% | HT29 colon -63.3% | SNB-75 CNS -98.3% | SNB-19 CNS -94.9% | U251 CNS -87.8% | PC-3 prostate -86.6% | SK-MEL-5 melanoma -97.2% | UACC-62 melanoma -85.6% | LOX IMVI melanoma -92.6% | SK-MEL-28 melanoma -94.5%

CCCCN(CCCC)CCCn1c(=O)c2sc3ncccc3c2n2nnc(-c3ccccc3)c12
inactive: HCT-15 colon 99.8% | HT29 colon 74.4% | SNB-75 CNS 86.1% | SNB-19 CNS 101% | U251 CNS 95.3% | PC-3 prostate 91.3% | SK-MEL-5 melanoma 107% | UACC-62 melanoma 90.8% | LOX IMVI melanoma 110% | SK-MEL-28 melanoma 98.4%

CCNCCNc1cc(-c2ccc(C(=O)OC)cc2)c(C#N)c2nc3ccccc3n12
active: HT29 colon 4.67% | SNB-75 CNS -38.2% | U251 CNS -29% | UACC-62 melanoma -17.7% | LOX IMVI melanoma -53.4%
inactive: HCT-15 colon 45.8% | SNB-19 CNS 41.8% | PC-3 prostate 54.1% | SK-MEL-5 melanoma 71.6% | SK-MEL-28 melanoma 17%

O=C(/C=C/C12c3ccccc3C(c3ccccc31)C1C(=O)N(c3ccccc3)C(=O)C12)c1ccccc1 (stereo not given)
active: HCT-15 colon -25.8% | U251 CNS 7.97% | SK-MEL-5 melanoma -67.1% | UACC-62 melanoma 1.31% | LOX IMVI melanoma -81.4% | SK-MEL-28 melanoma 2.04%
inactive: HT29 colon 15.1% | SNB-75 CNS 34.2% | SNB-19 CNS 31.2% | PC-3 prostate 21.2%

COc1ccc(OC)c(Nc2nc3nonc3nc2Nc2cc(OC)ccc2OC)c1
inactive: HCT-15 colon 73.5% | HT29 colon 42.6% | SNB-75 CNS 18.7% | SNB-19 CNS 76.1% | U251 CNS 11.5% | PC-3 prostate 79.4% | SK-MEL-5 melanoma 12% | UACC-62 melanoma 47% | LOX IMVI melanoma 34.3% | SK-MEL-28 melanoma 58.1%

O=C(/C=C/c1ccccc1)c1ccc2ccccc2c1
inactive: HCT-15 colon 48.5% | HT29 colon 54.7% | SNB-75 CNS 107% | SNB-19 CNS 99.3% | U251 CNS 93.2% | PC-3 prostate 90.1% | SK-MEL-5 melanoma 92% | UACC-62 melanoma 92.6% | LOX IMVI melanoma 89.3% | SK-MEL-28 melanoma 108%

CCOC(=O)c1c(C)nc2c(c1N)/C(=C/c1cc(OC)c(OC)c(OC)c1)C(=O)N2c1ccc(OC)cc1
inactive: HCT-15 colon 31.3% | HT29 colon 26.2% | SNB-75 CNS 73.9% | SNB-19 CNS 47.9% | U251 CNS 43.6% | PC-3 prostate 50.1% | SK-MEL-5 melanoma 69.5% | UACC-62 melanoma 67.3% | LOX IMVI melanoma 14.6% | SK-MEL-28 melanoma 70.2%

C/C(Cc1ccc(Cl)cc1)=C(/c1ccc(Cl)cc1)c1ccc(OCCN(C)C)cc1
active: HCT-15 colon 2.19% | HT29 colon 8.12% | LOX IMVI melanoma -88%
inactive: SNB-75 CNS 68.7% | SNB-19 CNS 69.4% | U251 CNS 38.2% | PC-3 prostate 58.1% | SK-MEL-5 melanoma 67.5% | UACC-62 melanoma 82% | SK-MEL-28 melanoma 84.4%

N#Cc1c(Oc2ccc([N+](=O)[O-])cc2)nc2sc3cc(Cl)ccc3n2c1=N
inactive: HCT-15 colon 102% | HT29 colon 33.4% | SNB-75 CNS 29.7% | SNB-19 CNS 74.8% | U251 CNS 75.9% | PC-3 prostate 76.7% | SK-MEL-5 melanoma 58.1% | UACC-62 melanoma 79.3% | LOX IMVI melanoma 92.1% | SK-MEL-28 melanoma 84.1%

O=c1oc2ccc(Cl)cc2cc1-c1cs/c(=N/N=C\c2ccc(Cl)cc2)n1/N=C/c1ccc(Cl)cc1
inactive: HCT-15 colon 105% | HT29 colon 91.8% | SNB-75 CNS 123% | SNB-19 CNS 98.4% | U251 CNS 102% | PC-3 prostate 99.4% | SK-MEL-5 melanoma 104% | UACC-62 melanoma 93.8% | LOX IMVI melanoma 110% | SK-MEL-28 melanoma 110%

COc1cc2c(O)n(CCCn3ccnc3)c3c4cnc5cccc(c(=O)c3c2cc1OC)c54
inactive: HCT-15 colon 95.2% | HT29 colon 33.8% | SNB-75 CNS 52% | SNB-19 CNS 33.8% | U251 CNS 14% | PC-3 prostate 28.2% | SK-MEL-5 melanoma 24.9% | UACC-62 melanoma 15% | SK-MEL-28 melanoma 79.6%
active: LOX IMVI melanoma 3.76%

Cc1nc(Nc2ccc(NC(=S)Nc3ccccc3)cc2)nc2nc(Nc3ccc(S(=O)(=O)O)cc3)[nH]c(=O)c12
inactive: HCT-15 colon 127% | HT29 colon 145% | SNB-75 CNS 128% | SNB-19 CNS 96.2% | U251 CNS 110% | PC-3 prostate 99.5% | SK-MEL-5 melanoma 117% | UACC-62 melanoma 105% | LOX IMVI melanoma 109% | SK-MEL-28 melanoma 125%

Cn1nnnc1-c1ccc(N)cc1
inactive: HCT-15 colon 98.9% | HT29 colon 95% | SNB-75 CNS 88.4% | SNB-19 CNS 105% | U251 CNS 100% | PC-3 prostate 93.9% | SK-MEL-5 melanoma 102% | UACC-62 melanoma 99.7% | LOX IMVI melanoma 95.1% | SK-MEL-28 melanoma 103%

COC(=O)CNC(=O)C(=O)c1c(O)c(O)c(C(C)C)c2cc(C)c(-c3c(C)cc4c(C(C)C)c(O)c(O)c(C(=O)C(=O)NCC(=O)OC)c4c3O)c(O)c12
inactive: HCT-15 colon 18.3% | SNB-75 CNS 57.5% | SNB-19 CNS 18.5% | PC-3 prostate 18.7% | SK-MEL-5 melanoma 50.1% | UACC-62 melanoma 48.5% | LOX IMVI melanoma 21.2% | SK-MEL-28 melanoma 44.7%
active: HT29 colon 6.08% | U251 CNS 4.8%

Cc1cnc(Nc2ccc(N3CCN(C)CC3)cc2)nc1Nc1ccc(Cl)c(NS(=O)(=O)C(C)(C)C)c1
inactive: SNB-19 CNS 53.1% | U251 CNS 24.2% | PC-3 prostate 39.4% | UACC-62 melanoma 16.1% | SK-MEL-28 melanoma 35.2%
active: HCT-15 colon 4.29% | HT29 colon -31.1% | SNB-75 CNS -36.8% | SK-MEL-5 melanoma -8.43% | LOX IMVI melanoma -84.4%
